Data published in PMC7826789 (International Journal of Molecular Sciences, 2021).

Tests used:
Conditions in all cases: Compound Concentration (nM):1000
PIK3CA(C420R) = tested on: PIK3CA(C420R)
PIK3CA(E542K) = tested on: PIK3CA(E542K)
PIK3CA(E545A) = tested on: PIK3CA(E545A)
PIK3CA(E545K) = tested on: PIK3CA(E545K)
PIK3CA(H1047L) = tested on: PIK3CA(H1047L)
PIK3CA(H1047Y) = tested on: PIK3CA(H1047Y)
PIK3CA(I800L) = tested on: PIK3CA(I800L)
PIK3CA(M1043I) = tested on: PIK3CA(M1043I)
PIK3CA(Q546K) = tested on: PIK3CA(Q546K)
PIK3CA = tested on: PIK3CA
PIK3CB = tested on: PIK3CB
PIK3CD = tested on: PIK3CD
PIK3CG = tested on: PIK3CG
PIK4CB = tested on: T1, PIK4CB
T1 construct: gene PI4KB

PIKFYVE = tested on: PIKFYVE
PIM1 = tested on: PIM1
PIM2 = tested on: PIM2
PIM3 = tested on: PIM3
PIP5K1A = tested on: PIP5K1A
PIP5K1C = tested on: PIP5K1C
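Further: KINOMEscan scanMAX binding as percent activity remaining versus control; lower means stronger binding.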

Compound	Percent Control (PIK3CA(C420R)) [%]	Percent Control (PIK3CA(E542K)) [%]	Percent Control (PIK3CA(E545A)) [%]	Percent Control (PIK3CA(E545K)) [%]	Percent Control (PIK3CA(H1047L)) [%]	Percent Control (PIK3CA(H1047Y)) [%]	Percent Control (PIK3CA(I800L)) [%]	Percent Control (PIK3CA(M1043I)) [%]	Percent Control (PIK3CA(Q546K)) [%]	Percent Control (PIK3CA) [%]	Percent Control (PIK3CB) [%]	Percent Control (PIK3CD) [%]	Percent Control (PIK3CG) [%]	Percent Control (PIK4CB) [%]	Percent Control (PIKFYVE) [%]	Percent Control (PIM1) [%]	Percent Control (PIM2) [%]	Percent Control (PIM3) [%]	Percent Control (PIP5K1A) [%]	Percent Control (PIP5K1C) [%]
CC(C)COC(=O)c1ccc2c(c1)/C(=C/Nc1ccc(S(N)(=O)=O)cc1)C(=O)N2 [GW416981X]	100	100	100	100	100	100	100	87	100	100	100	95	100	100	100	81	100	40	33	89
NS(=O)(=O)c1ccc(N/N=C2\C(=O)Nc3ccc(Cl)cc32)cc1 [GW280670X]	100	100	100	100	100	100	100	100	100	100	100	94	100	100	94	100	100	100	100	80
C/C(Nc1ccc(S(N)(=O)=O)cc1)=C1/C(=O)Nc2ccccc21 [GW335962X]	95	100	100	100	100	85	100	100	100	100	100	95	100	100	100	91	95	89	96	84
Nc1ncnc2occ(-c3ccc(NC(=O)Nc4cc(C(F)(F)F)ccc4F)cc3)c12 [GW770249X]	100	100	100	100	100	100	100	90	100	100	100	100	100	100	95	100	100	100	100	90
CC1=C(C(=O)Nc2ccc3[nH]ncc3c2)C(c2ccc(Cl)c(Cl)c2)CC(=O)N1 (stereo not shown) [GSK299115A]	90	73	90	73	97	76	78	68	83	82	75	100	93	80	100	83	100	91	86	100
COc1ccc2c(-c3ccnc(Nc4cccc(OC(F)(F)F)c4)n3)cnn2n1 [GW810372X]	86	100	90	97	75	82	91	100	100	100	100	69	85	72	69	100	100	100	77	66
Cl.O=C(Nc1ccc(Oc2ccc3[nH]c(NC(=O)c4ccco4)nc3c2)cc1)Nc1cc(C(F)(F)F)ccc1F [GW683134A]	100	99	100	100	78	100	100	100	100	100	100	90	100	100	100	100	100	100	100	98
COc1cc(/C=N/Nc2ncnc3[nH]ncc23)ccc1O [GW578748X]	97	63	82	59	18	84	51	43	62	82	54	100	24	5	28	83	100	53	78	0
O=C(Nc1n[nH]c2nc(-c3ccc(O)cc3)c(Br)cc12)C1CC1 [SB-725317]	92	100	100	100	100	93	100	100	100	100	100	75	100	100	99	23	0.4	9.3	100	59
CN(C)CCNC(=O)Nc1ccc(N(C)c2ccnc(Nc3ccc(CS(C)(=O)=O)cc3)n2)cc1.Cl [GW830900A]	100	84	100	80	100	98	86	92	87	92	84	76	91	11	100	100	100	97	23	86
COc1cc(C)c(N(C)C(=O)CN(C)C)cc1Nc1nc(Nc2cccc(F)c2C(N)=O)c2cc[nH]c2n1 [GSK2219385]	84	100	97	100	100	67	100	100	100	100	100	75	100	85	97	90	92	86	100	100
COc1cccc(-n2ncc3c(N/N=C/c4ccncc4)ncnc32)c1 [GW784752X]	100	100	100	92	100	100	96	100	100	100	94	100	54	90	18	100	100	100	86	79
COc1ccc2cc(-c3c(-c4ccncc4)nc(-c4ccc(S(C)(=O)=O)cc4C)n3C)ccc2c1 [SB-633825]	88	79	84	81	100	91	83	83	91	70	94	100	79	69	100	78	97	80	95	100
Cl.c1ccc(Cc2nc3ccc(Nc4ncnc5ccccc45)cc3[nH]2)cc1 [GR269666A]	100	100	100	99	100	100	100	100	100	100	100	98	100	100	100	100	100	100	100	86
COC(=O)Nc1nc2ccc(Oc3ccc(NC(=O)Nc4cc(C(F)(F)F)ccc4F)cc3)cc2s1.Cl [GW693917A]	95	96	100	83	91	84	82	100	94	100	100	76	100	95	100	100	100	100	100	100
COc1cc(C=NNc2ncnc3c2cnn3-c2ccccc2)ccc1O [GW513184X]	78	100	76	100	100	62	100	59	100	78	100	76	22	34	4.9	100	100	100	29	51
CN1CCN(C(=O)c2ccc(NC(=O)Nc3ccc(N(C)c4ccnc(Nc5ccc(CS(C)(=O)=O)cc5)n4)cc3)cc2)CC1.Cl [GW830263A]	100	98	100	97	96	100	98	100	100	98	100	100	93	97	100	100	100	100	9.3	97
CC1=C(C(=O)Nc2ccc3[nH]ncc3c2)C(c2ccc3ccccc3c2)CC(=O)N1 (stereo not shown) [GSK270822A]	90	83	91	88	97	89	93	74	86	90	70	100	97	73	83	91	100	92	95	99
COc1cc(N2CCN(C(C)C)CC2)ccc1Nc1nc(Nc2ccc(F)cc2C(=O)NC[C@@H](O)CO)c2cc[nH]c2n1 [GSK1392956A]	99	100	100	95	100	83	97	97	100	100	96	80	100	100	95	100	100	100	100	100
CCn1c(-c2nonc2N)nc2c(C#CC(C)(C)O)nc(OCCNC)cc21.Cl [GSK949675]	100	100	88	100	100	77	100	100	100	75	91	82	73	100	20	100	56	100	79	0
